Among the data in publication PMC7862700, “An all-to-all approach to the identification of sequence-specific readers for epigenetic DNA modifications on cytosine” are binding signal values, retold here.

Holding throughout (assay): DAPPL (digital affinity profiling via proximity ligation, sequencing); 10 mM Tris-HCl pH 7.5, 50 mM NaCl, 1 mM DTT, 4% glycerol, room temperature, 30 min; GST-TFs on glutathione beads, 16-mer random dsDNA library, 0.1% formaldehyde crosslink after washing; high values mean tight binding
Assay [1] addresses T1, FLI1 (Homo sapiens, UniProt Q01543 1-452).
T1 sequence: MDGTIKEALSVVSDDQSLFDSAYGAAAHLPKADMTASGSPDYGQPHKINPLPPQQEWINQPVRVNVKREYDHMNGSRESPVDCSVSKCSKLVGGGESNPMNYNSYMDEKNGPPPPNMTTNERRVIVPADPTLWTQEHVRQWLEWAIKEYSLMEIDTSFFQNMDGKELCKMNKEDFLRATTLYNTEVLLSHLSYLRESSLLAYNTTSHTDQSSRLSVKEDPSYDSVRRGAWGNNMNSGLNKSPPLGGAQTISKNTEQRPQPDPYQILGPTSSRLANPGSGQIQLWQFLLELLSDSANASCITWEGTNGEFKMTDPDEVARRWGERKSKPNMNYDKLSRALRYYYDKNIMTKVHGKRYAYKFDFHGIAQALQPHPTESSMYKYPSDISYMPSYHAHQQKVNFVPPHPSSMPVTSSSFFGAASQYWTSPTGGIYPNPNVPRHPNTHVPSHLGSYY
The settings on record: protein: recombinant; tags: N-terminal GST; dsDNA, one strand shown. The method in brief: (§1)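 Pools were built from human transcription factors expressed in yeast as GST fusions, captured on glutathione beads and DNA-barcoded, along with a tag-only sample. Incubation with 200 nmole of a 16-mer random double-stranded DNA library lasted 30 min at room temperature in Tris/NaCl/DTT/glycerol buffer, and was followed by washing, 0.1% formaldehyde crosslinking, proximity ligation, PCR amplification and Illumina NextSeq500 sequencing. Binding signal is the quotient of each hexamer's read frequency for a factor and its frequency for the tag-only sample.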

For assay [2], the target named is T2, ELK1 (Homo sapiens, UniProt P19419 1-428).
T2 sequence: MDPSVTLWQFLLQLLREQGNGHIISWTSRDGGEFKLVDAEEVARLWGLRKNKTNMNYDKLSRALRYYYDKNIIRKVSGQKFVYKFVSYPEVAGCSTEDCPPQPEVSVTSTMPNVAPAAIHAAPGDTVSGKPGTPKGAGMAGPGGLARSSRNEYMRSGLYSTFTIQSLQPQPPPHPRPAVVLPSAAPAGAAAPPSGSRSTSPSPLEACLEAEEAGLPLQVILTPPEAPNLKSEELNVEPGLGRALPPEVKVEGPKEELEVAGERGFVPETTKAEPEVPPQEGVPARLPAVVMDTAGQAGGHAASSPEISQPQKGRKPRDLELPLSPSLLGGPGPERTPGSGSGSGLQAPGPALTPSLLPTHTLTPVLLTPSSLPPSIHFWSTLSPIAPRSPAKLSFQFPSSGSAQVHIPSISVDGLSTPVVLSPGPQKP
The settings on record: protein: recombinant; tags: N-terminal GST; dsDNA, one strand shown. The method in brief: as §1

Assay [3] concerns the target T3, GABPA (Homo sapiens, UniProt Q06546 1-454).
T3 sequence: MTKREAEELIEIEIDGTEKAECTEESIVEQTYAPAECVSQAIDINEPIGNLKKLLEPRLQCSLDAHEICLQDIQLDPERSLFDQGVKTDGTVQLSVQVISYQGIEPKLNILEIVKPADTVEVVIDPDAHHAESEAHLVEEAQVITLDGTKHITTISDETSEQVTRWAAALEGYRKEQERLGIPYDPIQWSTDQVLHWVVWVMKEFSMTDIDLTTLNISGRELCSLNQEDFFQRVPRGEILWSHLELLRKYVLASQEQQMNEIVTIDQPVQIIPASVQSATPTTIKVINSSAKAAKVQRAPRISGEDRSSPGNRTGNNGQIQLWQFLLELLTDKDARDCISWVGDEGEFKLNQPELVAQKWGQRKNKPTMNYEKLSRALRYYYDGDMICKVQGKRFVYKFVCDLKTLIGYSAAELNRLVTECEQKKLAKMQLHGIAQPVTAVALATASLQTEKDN
The following applies: protein: recombinant; tags: N-terminal GST; dsDNA, one strand shown. The method in brief: as §1

The target in assay [4] is T4, ERG (Homo sapiens, UniProt P11308 1-479).
T4 sequence: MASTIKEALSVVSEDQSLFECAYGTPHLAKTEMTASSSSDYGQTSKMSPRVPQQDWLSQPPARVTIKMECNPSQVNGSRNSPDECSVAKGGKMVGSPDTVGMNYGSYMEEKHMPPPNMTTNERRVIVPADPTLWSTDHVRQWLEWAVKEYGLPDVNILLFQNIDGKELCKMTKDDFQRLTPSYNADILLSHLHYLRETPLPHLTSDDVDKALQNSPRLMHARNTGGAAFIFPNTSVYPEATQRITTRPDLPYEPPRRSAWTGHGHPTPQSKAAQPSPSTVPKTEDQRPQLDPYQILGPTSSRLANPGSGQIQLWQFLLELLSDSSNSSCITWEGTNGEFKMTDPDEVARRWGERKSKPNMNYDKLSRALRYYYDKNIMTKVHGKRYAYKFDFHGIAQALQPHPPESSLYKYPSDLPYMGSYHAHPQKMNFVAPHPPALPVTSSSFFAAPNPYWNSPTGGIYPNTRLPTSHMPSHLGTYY
The settings on record: protein: recombinant; tags: N-terminal GST; dsDNA, one strand shown. The method in brief:
as §1

In assay [5] the target is ELF1 (Homo sapiens, UniProt P32519 1-619). The settings on record: protein: recombinant; tags: N-terminal GST; dsDNA, one strand shown. The method in brief:
as §1

Assay [6] deals with T5, EHF (Homo sapiens, UniProt Q9NZC4 1-300).
T5 sequence: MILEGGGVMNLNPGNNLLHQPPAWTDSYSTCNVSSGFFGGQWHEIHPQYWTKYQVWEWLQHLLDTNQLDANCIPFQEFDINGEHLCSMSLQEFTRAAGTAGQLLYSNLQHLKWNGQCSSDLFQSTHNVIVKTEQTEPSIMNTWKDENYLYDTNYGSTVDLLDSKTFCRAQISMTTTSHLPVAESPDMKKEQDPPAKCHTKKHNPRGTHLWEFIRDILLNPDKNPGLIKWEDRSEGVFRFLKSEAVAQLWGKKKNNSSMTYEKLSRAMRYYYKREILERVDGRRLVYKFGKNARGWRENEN
The settings on record: protein: recombinant; tags: N-terminal GST; dsDNA, one strand shown. The method in brief:
as §1

Assay [7] has as its target SPI1 (Homo sapiens, UniProt P17947 1-270). The following applies: protein: recombinant; tags: N-terminal GST; dsDNA, one strand shown. The method in brief: as §1
Assay [8] concerns the target SPIB (Homo sapiens, UniProt Q01892 1-262). The following applies: protein: recombinant; tags: N-terminal GST; dsDNA, one strand shown. The method in brief:
as §1

The target of assay [9] is T6, FEV (Homo sapiens, UniProt Q99581 1-238).
T6 sequence: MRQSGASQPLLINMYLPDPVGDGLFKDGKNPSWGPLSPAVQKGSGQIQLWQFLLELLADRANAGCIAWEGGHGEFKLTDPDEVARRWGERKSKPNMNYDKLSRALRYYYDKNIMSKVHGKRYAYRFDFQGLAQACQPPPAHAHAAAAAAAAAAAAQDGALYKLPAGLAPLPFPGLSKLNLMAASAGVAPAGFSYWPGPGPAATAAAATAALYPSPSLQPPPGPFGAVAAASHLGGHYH
The following applies: protein: recombinant; tags: N-terminal GST; dsDNA, one strand shown. The method in brief: as §1

The target in assay [10] is ETV5 (Homo sapiens, UniProt P41161 1-510). The following applies: protein: recombinant; tags: N-terminal GST; dsDNA, one strand shown. The method in brief:
as §1

Assay [11] has as its target HSF1 (Homo sapiens, UniProt Q00613 1-529). The following applies: protein: recombinant; tags: N-terminal GST; chain copies: 3; dsDNA, one strand shown. The method in brief:
as §1

For assay [12], the target named is T7, SPIC (Homo sapiens, UniProt Q8N5J4 1-248).
T7 sequence: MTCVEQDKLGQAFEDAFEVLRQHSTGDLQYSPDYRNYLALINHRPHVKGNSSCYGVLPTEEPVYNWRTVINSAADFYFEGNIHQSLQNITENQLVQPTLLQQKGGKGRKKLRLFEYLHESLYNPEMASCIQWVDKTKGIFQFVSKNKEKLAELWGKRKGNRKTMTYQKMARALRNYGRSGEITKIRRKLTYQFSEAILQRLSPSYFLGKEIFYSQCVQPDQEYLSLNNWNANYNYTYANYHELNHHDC
The settings on record: protein: recombinant; tags: N-terminal GST; dsDNA, one strand shown. The method in brief:
as §1

The target of assay [13] is ELF4 (Homo sapiens, UniProt Q99607 1-663). The settings on record: protein: recombinant; tags: N-terminal GST; dsDNA, one strand shown. The method in brief:
as §1

Assay [14] deals with T8, ELK4 (Homo sapiens, UniProt P28324-2 1-405).
T8 sequence: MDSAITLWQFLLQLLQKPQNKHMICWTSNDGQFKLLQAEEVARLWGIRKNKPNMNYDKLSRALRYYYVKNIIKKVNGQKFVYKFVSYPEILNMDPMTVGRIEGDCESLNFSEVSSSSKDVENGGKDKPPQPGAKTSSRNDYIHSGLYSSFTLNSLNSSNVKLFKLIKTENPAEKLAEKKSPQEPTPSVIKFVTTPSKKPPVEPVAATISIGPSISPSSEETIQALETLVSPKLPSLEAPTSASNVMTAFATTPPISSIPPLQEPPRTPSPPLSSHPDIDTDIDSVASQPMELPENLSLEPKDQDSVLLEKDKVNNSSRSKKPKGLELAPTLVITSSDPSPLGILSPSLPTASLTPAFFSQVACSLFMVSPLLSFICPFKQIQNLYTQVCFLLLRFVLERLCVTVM
The settings on record: protein: recombinant; tags: N-terminal GST; dsDNA, one strand shown. The method in brief:
as §1

Assay [15] concerns the target T9, ETV2 (Homo sapiens, UniProt O00321 1-342).
T9 sequence: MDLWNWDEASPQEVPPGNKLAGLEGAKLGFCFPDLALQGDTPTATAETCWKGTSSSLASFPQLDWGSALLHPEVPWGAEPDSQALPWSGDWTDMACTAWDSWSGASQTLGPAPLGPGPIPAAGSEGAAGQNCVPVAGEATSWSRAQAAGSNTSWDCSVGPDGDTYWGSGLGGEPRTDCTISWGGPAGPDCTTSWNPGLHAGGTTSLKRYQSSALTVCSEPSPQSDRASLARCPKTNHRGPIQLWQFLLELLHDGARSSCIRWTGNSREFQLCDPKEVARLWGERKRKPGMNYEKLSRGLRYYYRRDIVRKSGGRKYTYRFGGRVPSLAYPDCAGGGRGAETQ
The following applies: protein: recombinant; tags: N-terminal GST; dsDNA, one strand shown. The method in brief:
as §1

In assay [16] the target is T10, ELF3 (Homo sapiens, UniProt P78545 1-371).
T10 sequence: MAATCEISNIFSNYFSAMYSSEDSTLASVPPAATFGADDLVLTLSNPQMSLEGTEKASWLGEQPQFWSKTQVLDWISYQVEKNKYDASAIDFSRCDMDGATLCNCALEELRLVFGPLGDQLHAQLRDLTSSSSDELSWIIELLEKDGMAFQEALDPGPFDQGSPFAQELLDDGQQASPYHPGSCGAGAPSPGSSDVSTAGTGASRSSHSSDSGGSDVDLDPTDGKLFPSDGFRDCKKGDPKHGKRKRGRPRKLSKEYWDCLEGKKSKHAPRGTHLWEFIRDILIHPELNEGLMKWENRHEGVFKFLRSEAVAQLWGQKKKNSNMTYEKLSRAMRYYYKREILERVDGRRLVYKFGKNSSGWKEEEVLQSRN
The settings on record: protein: recombinant; tags: N-terminal GST; dsDNA, one strand shown. The method in brief:
as §1

In assay [17] the target is ETV1 (Homo sapiens, UniProt P50549 1-477). The settings on record: protein: recombinant; tags: N-terminal GST; dsDNA, one strand shown. The method in brief:
as §1

Chain of ETV5 (P41161 whole entry): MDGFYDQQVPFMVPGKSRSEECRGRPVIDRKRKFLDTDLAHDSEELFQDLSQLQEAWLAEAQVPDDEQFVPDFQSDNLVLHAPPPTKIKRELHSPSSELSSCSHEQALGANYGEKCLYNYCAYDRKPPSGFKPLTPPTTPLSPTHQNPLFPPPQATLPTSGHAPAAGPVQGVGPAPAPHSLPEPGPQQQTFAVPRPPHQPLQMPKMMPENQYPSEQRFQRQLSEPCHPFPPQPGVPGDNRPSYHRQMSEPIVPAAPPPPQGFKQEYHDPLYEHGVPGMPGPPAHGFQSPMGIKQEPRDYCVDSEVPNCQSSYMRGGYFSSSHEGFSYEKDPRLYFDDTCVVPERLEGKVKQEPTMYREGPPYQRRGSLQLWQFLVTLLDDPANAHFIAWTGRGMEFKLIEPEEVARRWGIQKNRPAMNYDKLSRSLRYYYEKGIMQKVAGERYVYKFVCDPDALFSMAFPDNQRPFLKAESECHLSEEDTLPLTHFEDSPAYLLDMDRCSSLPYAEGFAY
Chain of HSF1 (Q00613 whole entry): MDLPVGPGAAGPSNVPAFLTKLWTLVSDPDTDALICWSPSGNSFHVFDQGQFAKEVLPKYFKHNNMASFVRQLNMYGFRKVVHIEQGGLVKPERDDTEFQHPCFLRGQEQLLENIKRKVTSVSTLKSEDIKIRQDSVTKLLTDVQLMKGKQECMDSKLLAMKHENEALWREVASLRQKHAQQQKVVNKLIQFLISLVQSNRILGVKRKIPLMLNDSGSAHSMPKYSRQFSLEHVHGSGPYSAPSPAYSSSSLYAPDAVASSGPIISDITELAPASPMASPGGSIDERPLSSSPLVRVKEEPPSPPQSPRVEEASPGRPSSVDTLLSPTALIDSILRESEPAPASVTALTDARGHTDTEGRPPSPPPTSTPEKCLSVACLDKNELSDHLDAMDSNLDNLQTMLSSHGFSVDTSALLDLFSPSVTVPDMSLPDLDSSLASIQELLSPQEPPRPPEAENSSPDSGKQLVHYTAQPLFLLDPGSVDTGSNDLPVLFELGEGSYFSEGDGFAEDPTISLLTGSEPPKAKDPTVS
Chain of SPIB (Q01892 whole entry): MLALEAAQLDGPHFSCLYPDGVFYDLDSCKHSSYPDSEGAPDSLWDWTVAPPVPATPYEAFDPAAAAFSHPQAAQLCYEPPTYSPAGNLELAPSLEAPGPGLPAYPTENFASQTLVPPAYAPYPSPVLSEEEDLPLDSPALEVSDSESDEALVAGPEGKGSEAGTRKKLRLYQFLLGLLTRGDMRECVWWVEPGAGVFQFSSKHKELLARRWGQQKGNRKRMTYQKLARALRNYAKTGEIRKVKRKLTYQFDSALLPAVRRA
Chain of ELF1 (P32519 whole entry): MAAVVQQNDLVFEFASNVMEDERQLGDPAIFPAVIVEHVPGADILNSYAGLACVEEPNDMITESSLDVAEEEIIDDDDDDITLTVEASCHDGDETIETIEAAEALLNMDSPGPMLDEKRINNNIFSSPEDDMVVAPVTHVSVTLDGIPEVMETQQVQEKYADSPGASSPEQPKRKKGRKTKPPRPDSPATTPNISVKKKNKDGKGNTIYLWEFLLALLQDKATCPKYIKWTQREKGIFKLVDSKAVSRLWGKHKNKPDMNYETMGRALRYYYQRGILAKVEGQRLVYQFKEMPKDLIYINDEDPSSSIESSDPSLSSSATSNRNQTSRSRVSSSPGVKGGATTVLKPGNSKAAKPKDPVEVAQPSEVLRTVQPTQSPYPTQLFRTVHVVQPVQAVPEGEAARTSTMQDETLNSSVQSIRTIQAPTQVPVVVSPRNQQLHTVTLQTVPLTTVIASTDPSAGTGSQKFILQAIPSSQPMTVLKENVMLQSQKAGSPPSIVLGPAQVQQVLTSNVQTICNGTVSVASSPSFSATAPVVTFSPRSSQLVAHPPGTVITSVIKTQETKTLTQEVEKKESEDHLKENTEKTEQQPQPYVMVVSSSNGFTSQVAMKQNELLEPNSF
Chain of ELF4 (Q99607 whole entry): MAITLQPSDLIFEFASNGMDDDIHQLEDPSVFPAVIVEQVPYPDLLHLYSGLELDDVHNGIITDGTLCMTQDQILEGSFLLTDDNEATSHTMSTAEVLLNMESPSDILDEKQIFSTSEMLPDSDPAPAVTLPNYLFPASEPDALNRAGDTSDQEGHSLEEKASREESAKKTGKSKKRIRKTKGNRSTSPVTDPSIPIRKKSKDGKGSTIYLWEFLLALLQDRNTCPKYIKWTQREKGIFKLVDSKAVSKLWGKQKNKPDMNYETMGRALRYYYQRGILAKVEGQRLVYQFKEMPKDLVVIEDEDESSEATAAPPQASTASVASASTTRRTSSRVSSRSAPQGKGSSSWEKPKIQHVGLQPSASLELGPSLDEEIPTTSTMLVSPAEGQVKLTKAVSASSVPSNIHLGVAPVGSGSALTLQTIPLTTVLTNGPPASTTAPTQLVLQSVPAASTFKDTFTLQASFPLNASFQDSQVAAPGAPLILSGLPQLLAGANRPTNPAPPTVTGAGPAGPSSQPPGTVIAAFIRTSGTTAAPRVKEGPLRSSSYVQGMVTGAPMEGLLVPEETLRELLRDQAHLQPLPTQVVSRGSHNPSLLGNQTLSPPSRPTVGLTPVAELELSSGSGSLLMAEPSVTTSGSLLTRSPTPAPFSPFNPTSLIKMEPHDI
Chain of ETV1 (P50549 whole entry): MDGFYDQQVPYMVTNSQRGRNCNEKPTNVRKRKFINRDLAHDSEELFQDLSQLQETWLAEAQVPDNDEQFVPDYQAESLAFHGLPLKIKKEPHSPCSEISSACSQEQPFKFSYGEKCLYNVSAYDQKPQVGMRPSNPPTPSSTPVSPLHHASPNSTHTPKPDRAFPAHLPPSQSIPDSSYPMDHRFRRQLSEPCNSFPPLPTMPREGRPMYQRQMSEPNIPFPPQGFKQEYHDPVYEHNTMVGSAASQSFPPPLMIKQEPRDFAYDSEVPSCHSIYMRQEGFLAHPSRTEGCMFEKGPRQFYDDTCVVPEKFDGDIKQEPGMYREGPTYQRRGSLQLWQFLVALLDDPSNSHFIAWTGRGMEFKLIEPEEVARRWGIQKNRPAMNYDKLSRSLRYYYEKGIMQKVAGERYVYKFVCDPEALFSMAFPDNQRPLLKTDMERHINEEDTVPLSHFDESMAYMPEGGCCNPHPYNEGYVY

Consider ACTCGC, for which the binding signal in assay [1] was 1.19 fold enrichment (6-mer frequency, TF over GST control); in assay [2] it was 1.14 fold enrichment (6-mer frequency, TF over GST control); in [3], 1.18 fold enrichment (6-mer frequency, TF over GST control); in assay [4], 1.09 fold enrichment (6-mer frequency, TF over GST control); in assay [5], 1.13 fold enrichment (6-mer frequency, TF over GST control); in [6], 1.11 fold enrichment (6-mer frequency, TF over GST control). Further, the binding signal in [7] was 1.15 fold enrichment (6-mer frequency, TF over GST control); in [8] it was 1.12 fold enrichment (6-mer frequency, TF over GST control); in assay [9], 1.14 fold enrichment (6-mer frequency, TF over GST control); in assay [10], 1.15 fold enrichment (6-mer frequency, TF over GST control); in [11], 1.1 fold enrichment (6-mer frequency, TF over GST control); in [12] it was 1.2 fold enrichment (6-mer frequency, TF over GST control). The binding signal in assay [13] was 1.1 fold enrichment (6-mer frequency, TF over GST control); in assay [14], 1.14 fold enrichment (6-mer frequency, TF over GST control); in [15] it was 1.12 fold enrichment (6-mer frequency, TF over GST control); in assay [16] it was 1.21 fold enrichment (6-mer frequency, TF over GST control); in assay [17] it was 1.15 fold enrichment (6-mer frequency, TF over GST control).
